Assay results from PubChem BioAssay AID1159580 (chemical genetic matrix, 2015).
Values joined by “and” are separate entries in the source; they are usually repeats but may differ in a detail not shown here. Identical values can stand only once. In all, about 5,500 compounds went through this assay and about 2,000 (36%) were called active. Not shown: some 18% with an inconclusive outcome. Rule as the data show it: active = normalized growth mostly below about 0.91 (no sharp cut-off); inconclusive = no clear call, values can overlap the other calls; inactive = mostly above about 0.92. The list shows a part of the results.

Assay: chemical genetic growth profiling, strain panel (AID 1159580);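 also: tested at 20 µM; growth read once vehicle control cultures reached saturation at 30 °C; 1 = growth at the plate median or of vehicle wells; lower values mean less growth of the strain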
Settings: growth OD

Measured: normalized growth

CC(C)Cn1c(=O)n(C)c(=O)c2[nH]cnc21
inactive: S. cerevisiae deletion strains, locus YJR075W, strain HOC1, stronger effect = lower value 0.999 | S. cerevisiae deletion strains, locus YKL009W, strain mrt4, stronger effect = lower value 0.969 | S. cerevisiae deletion strains, locus YKL068W, stronger effect = lower value 0.991 | S. cerevisiae deletion strains, locus YKL085W, strain MDH1 (second series), stronger effect = lower value 0.983 | S. cerevisiae deletion strains, locus YKL085W, strain MDH1, stronger effect = lower value 0.983 | S. cerevisiae deletion strains, locus YKL160W, strain elf1, stronger effect = lower value 0.986 and 0.992 | S. cerevisiae deletion strains, locus YKL190W, strain CNB1, stronger effect = lower value 1.01 | S. cerevisiae deletion strains, locus YKR001C, strain vps1, stronger effect = lower value 0.967 | S. cerevisiae deletion strains, locus YKR026C, strain gcn3, stronger effect = lower value 0.985 and 1.01 | S. cerevisiae deletion strains, locus YKR091W, strain srl3, stronger effect = lower value 0.988 and 1 | S. cerevisiae deletion strains, locus YLL001W, strain dnm1, stronger effect = lower value 0.994 and 1.01 | S. cerevisiae deletion strains, locus YLL026W, stronger effect = lower value 0.999 and 1.01 | S. cerevisiae deletion strains, locus YLL041C, strain sdh2, stronger effect = lower value 0.997 and 1 | S. cerevisiae deletion strains, locus YLR027C, strain aat2, stronger effect = lower value 1 and 1.01 | S. cerevisiae deletion strains, locus YLR039C, strain RIC1, stronger effect = lower value 0.953 | S. cerevisiae deletion strains, locus YLR058C, strain SHM2, stronger effect = lower value 0.991 | S. cerevisiae deletion strains, locus YLR102C, strain apc9, stronger effect = lower value 0.99 | S. cerevisiae deletion strains, locus YLR113W, strain HOG1, stronger effect = lower value 1.01 and 0.985 | S. cerevisiae deletion strains, locus YLR221C, strain rsa3, stronger effect = lower value 1 and 1.04 | S. cerevisiae deletion strains, locus YLR258W, strain gsy2, stronger effect = lower value 0.988 and 1.02 | S. cerevisiae deletion strains, locus YLR262C, strain YPT6 (second series), stronger effect = lower value 1.01 and 0.998 | S. cerevisiae deletion strains, locus YLR262C, strain YPT6, stronger effect = lower value 0.966 | S. cerevisiae deletion strains, locus YLR268W, strain sec22, stronger effect = lower value 0.978 | S. cerevisiae deletion strains, locus YLR320W, strain mms22, stronger effect = lower value 1 and 1.04 | S. cerevisiae deletion strains, locus YLR330W, strain CHS5, stronger effect = lower value 0.991 | S. cerevisiae deletion strains, locus YLR342W, strain FKS1 (second series), stronger effect = lower value 0.953 | S. cerevisiae deletion strains, locus YLR342W, strain FKS1, stronger effect = lower value 1 and 1.01 | S. cerevisiae deletion strains, locus YLR357W, strain rsc2, stronger effect = lower value 1.03 and 1 | S. cerevisiae deletion strains, locus YLR370C, strain arc18, stronger effect = lower value 1 and 1.03 | S. cerevisiae deletion strains, locus YLR371W, strain rom2, stronger effect = lower value 0.982 | S. cerevisiae deletion strains, locus YLR384C, strain iki3, stronger effect = lower value 0.985 and 1.01 | S. cerevisiae deletion strains, locus YLR418C, strain cdc73, stronger effect = lower value 1.02 | S. cerevisiae deletion strains, locus YML016C, strain PPZ1, stronger effect = lower value 0.988 | S. cerevisiae deletion strains, locus YML032C, strain rad52, stronger effect = lower value 0.973 | S. cerevisiae deletion strains, locus YML120C, strain ndi1, stronger effect = lower value 1.01 and 0.981 | S. cerevisiae deletion strains, locus YML124C, strain tub3, stronger effect = lower value 0.981 | S. cerevisiae deletion strains, locus YMR058W, strain fet3, stronger effect = lower value 1.01 and 1.03 | S. cerevisiae deletion strains, locus YMR078C, strain ctf18, stronger effect = lower value 0.98 | S. cerevisiae deletion strains, locus YMR125W, strain sto1, stronger effect = lower value 0.998 and 0.978 | S. cerevisiae deletion strains, locus YMR129W, stronger effect = lower value 0.994 and 1 | S. cerevisiae deletion strains, locus YMR205C, strain PFK2, stronger effect = lower value 0.991 and 0.986 | S. cerevisiae deletion strains, locus YMR223W, strain ubp8, stronger effect = lower value 0.973 | S. cerevisiae deletion strains, locus YMR231W, strain pep5, stronger effect = lower value 1 and 1.01 | S. cerevisiae deletion strains, locus YMR263W, strain SAP30, stronger effect = lower value 1.01 | S. cerevisiae deletion strains, locus YMR307W, strain GAS1, stronger effect = lower value 0.924 | S. cerevisiae deletion strains, locus YNL067W, strain RPL9B, stronger effect = lower value 0.999 | S. cerevisiae deletion strains, locus YNL071W, strain lat1, stronger effect = lower value 1.02 and 1 | S. cerevisiae deletion strains, locus YNL128W, strain TEP1, stronger effect = lower value 1.01 | S. cerevisiae deletion strains, locus YNL153C, strain GIM3, stronger effect = lower value 1.02 | S. cerevisiae deletion strains, locus YNL175C, strain NOP13, stronger effect = lower value 0.999 | S. cerevisiae deletion strains, locus YNL183C, strain NPR1, stronger effect = lower value 0.928 and 0.909 | S. cerevisiae deletion strains, locus YNL197C, strain WHI3, stronger effect = lower value 0.986 | S. cerevisiae deletion strains, locus YNL209W, strain ssb2, stronger effect = lower value 1.02 and 0.995 | S. cerevisiae deletion strains, locus YNL224C, strain SQS1, stronger effect = lower value 0.998 | S. cerevisiae deletion strains, locus YNL233W, strain BNI4, stronger effect = lower value 0.998 | S. cerevisiae deletion strains, locus YNL248C, strain rpa49, stronger effect = lower value 0.996 and 1.06 | S. cerevisiae deletion strains, locus YNL250W, strain rad50, stronger effect = lower value 0.98 | S. cerevisiae deletion strains, locus YNL271C, strain bni1, stronger effect = lower value 0.999 | S. cerevisiae deletion strains, locus YNL298W, strain CLA4, stronger effect = lower value 0.983 | S. cerevisiae deletion strains, locus YNL307C, strain MCK1, stronger effect = lower value 0.976 | S. cerevisiae deletion strains, locus YNL322C, strain KRE1 (second series), stronger effect = lower value 0.996 and 0.988 | S. cerevisiae deletion strains, locus YNL322C, strain KRE1, stronger effect = lower value 0.993 and 0.979 | S. cerevisiae deletion strains, locus YNR049C, strain mso1, stronger effect = lower value 0.992 and 1.01 | S. cerevisiae deletion strains, locus YNR052C, strain pop2, stronger effect = lower value 0.989 | S. cerevisiae deletion strains, locus YOL006C, strain TOP1, stronger effect = lower value 0.998 | S. cerevisiae deletion strains, locus YOL012C, strain htz1 2.1 | S. cerevisiae deletion strains, locus YOL147C, strain pex11, stronger effect = lower value 0.985 | S. cerevisiae deletion strains, locus YOR001W, strain rrp6, stronger effect = lower value 1.01 and 1.05 | S. cerevisiae deletion strains, locus YOR061W, strain CKA2, stronger effect = lower value 0.993 | S. cerevisiae deletion strains, locus YOR069W, strain VPS5, stronger effect = lower value 0.987 | S. cerevisiae deletion strains, locus YOR070C, strain gyp1, stronger effect = lower value 1 and 1.01 | S. cerevisiae deletion strains, locus YOR080W, strain dia2, stronger effect = lower value 1.01 | S. cerevisiae deletion strains, locus YOR083W, strain WHI5 (second series), stronger effect = lower value 0.998 | S. cerevisiae deletion strains, locus YOR083W, strain WHI5, stronger effect = lower value 0.958 and 0.992 | S. cerevisiae deletion strains, locus YOR106W, strain vam3, stronger effect = lower value 1 and 0.973 | S. cerevisiae deletion strains, locus YOR136W, strain idh2, stronger effect = lower value 0.981 | S. cerevisiae deletion strains, locus YOR144C, strain elg1, stronger effect = lower value 0.987 | S. cerevisiae deletion strains, locus YOR184W, strain ser1, stronger effect = lower value 0.96 | S. cerevisiae deletion strains, locus YOR231W, strain MKK1, stronger effect = lower value 1.01 and 0.96 | S. cerevisiae deletion strains, locus YOR265W, strain rbl2, stronger effect = lower value 1 | S. cerevisiae deletion strains, locus YOR270C, strain vph1, stronger effect = lower value 0.997 and 1.08 | S. cerevisiae deletion strains, locus YOR290C, strain snf2, stronger effect = lower value 0.994 and 0.97 | S. cerevisiae deletion strains, locus YOR316C, strain cot1, stronger effect = lower value 0.993 | S. cerevisiae deletion strains, locus YPL051W, strain arl3, stronger effect = lower value 0.997 and 1.02 | S. cerevisiae deletion strains, locus YPL055C, strain LGE1, stronger effect = lower value 1.03 | S. cerevisiae deletion strains, locus YPL078C, strain atp4, stronger effect = lower value 1 and 0.993 | S. cerevisiae deletion strains, locus YPL106C, strain sse1, stronger effect = lower value 0.998 and 1.02 | S. cerevisiae deletion strains, locus YPL240C, strain hsp82, stronger effect = lower value 1 and 1.01 | S. cerevisiae deletion strains, locus YPL241C, strain CIN2, stronger effect = lower value 0.992 | S. cerevisiae deletion strains, locus YPL256C, strain CLN2, stronger effect = lower value 0.993 and 0.947 | S. cerevisiae deletion strains, locus YPR119W, strain clb2, stronger effect = lower value 0.993 | S. cerevisiae deletion strains, locus YPR141C, strain kar3, stronger effect = lower value 0.975 | S. cerevisiae deletion strains, locus YPR163C, strain tif3, stronger effect = lower value 0.998 | S. cerevisiae deletion strains, locus YPR167C, strain met16, stronger effect = lower value 0.988 | S. cerevisiae deletion strains, strain wtn01, stronger effect = lower value 0.988 | S. cerevisiae strains, strain wild type, stronger effect = lower value 0.995
